High-throughput results (PubChem BioAssay)
rCAG RNA binder: binders of r(CAG) RNA repeats, primary screen, biochemical, fluorescence | r(CAG) RNA repeat, TO-PRO-1 dye displacement fluorescence | inhibition, % at 3 µM | actives 1.3% (n = 370,000);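 active = inhibition above the plate cutoff, the mean of all test compounds on that plate plus 3 SD, cut at about 35% in these data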;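 note: 0% = DMSO alone and 100% = 100 µM mitoxantrone as full dye displacement; higher means more dye released from RNA so lower well fluorescence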
Pemphigus Ab inh: inhibitors of pemphigus antibody binding to DSG3, primary screen, biochemical, bead-based, flow cytometry, scFv-GFP; DSG3-coupled beads, scFv-anti-DSG3-GFP binding; stronger effect = lower value; binding (percent of control), % at 10 µM; actives 0.48% (n = 310,000);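 active = binding more than 3 SD below its plate's average and above zero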;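 note: hits lower antibody fragment binding to DSG3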
Target sequence (P32926 whole entry, looked up, the tested form may be a part): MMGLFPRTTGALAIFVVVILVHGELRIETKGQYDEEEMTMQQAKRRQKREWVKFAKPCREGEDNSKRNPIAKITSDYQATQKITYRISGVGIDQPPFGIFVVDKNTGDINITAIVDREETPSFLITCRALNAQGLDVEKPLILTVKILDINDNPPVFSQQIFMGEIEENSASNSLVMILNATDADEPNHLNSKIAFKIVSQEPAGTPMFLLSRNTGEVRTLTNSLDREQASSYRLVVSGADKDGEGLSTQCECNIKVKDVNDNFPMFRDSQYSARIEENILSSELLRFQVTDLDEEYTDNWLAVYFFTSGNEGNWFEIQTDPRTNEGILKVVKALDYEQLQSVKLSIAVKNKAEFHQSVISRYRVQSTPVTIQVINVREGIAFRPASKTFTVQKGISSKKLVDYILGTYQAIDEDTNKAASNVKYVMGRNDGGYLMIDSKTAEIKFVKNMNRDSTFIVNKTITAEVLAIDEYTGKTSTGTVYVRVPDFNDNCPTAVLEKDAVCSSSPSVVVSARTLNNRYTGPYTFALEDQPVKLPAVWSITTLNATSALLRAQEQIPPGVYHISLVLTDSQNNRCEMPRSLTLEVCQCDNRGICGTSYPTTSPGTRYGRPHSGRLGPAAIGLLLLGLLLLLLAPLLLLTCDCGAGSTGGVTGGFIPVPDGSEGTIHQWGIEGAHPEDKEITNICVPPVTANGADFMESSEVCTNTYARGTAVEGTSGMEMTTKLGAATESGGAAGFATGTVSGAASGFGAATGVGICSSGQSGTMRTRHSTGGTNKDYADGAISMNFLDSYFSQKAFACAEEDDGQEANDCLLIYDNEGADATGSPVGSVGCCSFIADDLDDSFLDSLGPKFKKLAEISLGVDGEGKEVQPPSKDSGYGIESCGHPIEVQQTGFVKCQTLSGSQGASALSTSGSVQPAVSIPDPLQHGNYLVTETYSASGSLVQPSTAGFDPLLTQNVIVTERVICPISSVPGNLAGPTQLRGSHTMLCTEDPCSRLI
NadD inh: inhibitors of S. aureus NadD, primary screen, biochemical, colorimetric, uHTS; Nicotinate-nucleotide adenylyltransferase NadD (Staphylococcus aureus N315); purified NadD enzyme, colorimetric absorbance read-out; inhibition, % at 20 µM; actives 0.78% (n = 360,000); AID 602399, 2012; in the data active = inhibition above about 26%
MsrA act: bovine MsrA enzyme activators, primary screen, biochemical, absorbance, HTS; purified bovine MsrA, absorbance read-out; activation, % at 10.6 µM; Methionine sulfoxide reductase A (Bos taurus); actives 0.3% (n = 360,000); in the data active = activation above about 7.5%;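 note: 0% = vehicle and 100% = reference activator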
DAGLB inhibitor: DAGLB lipase inhibitors, primary screen, biochemical, fluorescence, HTS | Diacylglycerol lipase-beta (Homo sapiens), Q8NCG7 | inhibition, % at 5.17 µM | actives 0.059% (n = 340,000) | HEK293T DAGLB membrane lysate, EnzChek fluorogenic substrate; in the data active = inhibition above about 34%;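 note: 0% = enzyme with vehicle and 100% = wells lacking enzyme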
MsrA inhibitor: bovine MsrA enzyme inhibitors, primary screen, biochemical, absorbance, HTS; purified bovine MsrA, absorbance read-out; inhibition, % at 15.5 µM; actives 0.75% (n = 360,000); AID 651718, 2012;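 note: 0% = vehicle wells with enzyme and 100% = reference inhibitor wells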
MsrA inh confirm: bovine MsrA inhibitors, retest, confirmation, biochemical, absorbance, HTS. shares compounds with MsrA inhibitor. purified bovine MsrA, absorbance read-out. inhibition, % at 15.5 µM. actives 41% (n = 2,300);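 note: coupled to thioredoxin reductase with NADPH and selenocystamine and DMSO as substrate; 0% = vehicle only and 100% = full effect of reference inhibitor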
* marks the source's active call; other numbers are inactive results; . = not tested or not shown. In the library only some 3.2% were active in any assay of this set; here they are far more common. Cut-off read from the data, not from the text of the source, unless noted: active = inhibition above about 4.5%; inactive = the rest.

SMILES	rCAG RNA binder	Pemphigus Ab inh	NadD inh	MsrA act	DAGLB inhibitor	MsrA inhibitor	MsrA inh confirm
COC(=O)C[C@@H]1CC[C@H]2[C@@H](COc3ccc(NC(=O)c4ccc(C(F)(F)F)cc4)cc3C(=O)N2C)O1	3.0	.	.	.	.	.	.
Cc1ccc(C)c(Nc2nc3ccccc3n3cnnc23)c1	2.4	94.0	-3.7	-3.0	-0.9	10.9*	6.7*
CCOC1=C2[C@@H](CN(S(=O)(=O)c3ccccc3C)[C@H]2c2ccc(Cl)cc2)[C@H]2C(=O)NC(=O)[C@H]2C1	6.2	.	0.2	-0.8	.	-0.6	.
CCOC(=O)CCCN(c1[nH]c(C)c(C)c1C#N)S(=O)(=O)c1ccc(C)cc1	-0.5	108.2	-4.9	-3.2	-2.7	-0.8	.
Cc1c(C(=O)N/N=C/c2cccnc2)sc(N)c1C#N	4.5	111.5	1.8	-3.2	3.1	4.7*	3.2
COc1cccc(NC(=O)CN(C)C(=O)c2cc(-c3ccco3)nc3ccccc23)c1	11.5	102.8	5.3	-3.0	1.7	0.8	.
O=[N+]([O-])c1ccc(Sc2nnnn2-c2ccccc2)nc1	-1.5	.	.	.	.	4.8*	1.6
CCOC(=O)c1c(C)[nH]sc1=S	-3.6	99.4	-3.9	5.0	-0.1	4.9*	2.9
CC1(C)CC(N2CCOCC2)=CC(=[N+]2CCOCC2)C1	-0.7	101.4	11.5	-8.9	-1.9	10.4*	5.5*
Cc1cc(Cl)ccc1C(O)c1ncc(-c2ccc(F)cc2)[nH]1 (stereo unspecified)	.	.	-1.8	-3.1	.	.	.
Cc1ccccc1OCCSc1nnc(-c2ccncc2)n1C	-2.9	100.0	-4.3	5.4	-0.9	0.7	.
COc1ccc(-c2nc(=S)c3c(n2CCN2CCOCC2)CC(C)(C)OC3)cc1	0.2	.	-1.0	-11.6	-1.7	4.9*	4.4
COc1ccc(/C=N/NC(=S)Nc2c(C)n(C)n(-c3ccccc3)c2=O)cc1OC	-3.6	110.9	2.6	1.1	-1.2	5.2*	4.2
C=CCn1c(SCC(=O)OC(C)C)nnc1-c1ccc(C)cc1	-3.0	.	.	.	.	.	.
O=C(N/C(=C/c1cccs1)c1nc2ccccc2[nH]1)c1ccccc1	0.3	.	-3.3	-4.0	-1.6	5.1*	6.0*
COC(=O)[C@]12CCCCC=C1N(Cc1cccc3ccccc13)C(=O)[C@H](CC(=O)NCc1ccc(OC)c(OC)c1)C2	11.7	.	-6.6	-10.1	.	1.4	.
O=C(N/N=C/c1ccc2c(c1)OCO2)c1ccc2c(c1)OCCO2	-0.1	.	2.2	-5.0	0.5	4.9*	4.2
C(=N\n1cnnc1)/c1cn(-c2cccs2)nc1-c1ccccc1	1.9	95.0	2.0	-3.0	0.7	4.8*	2.6
COC(=O)CN(Cc1cn(Cc2ccccc2)nn1)S(=O)(=O)c1ccccc1Br	0.9	.	.	.	.	.	.
O=C(CN1C(=O)NC(Cc2c[nH]c3ccccc23)C1=O)Nc1ccc(F)cc1F (stereo unspecified)	4.7	88.9	-2.5	-6.8	0.1	0.2	.
Cc1ccccc1N1CCN(C2=NC(=O)/C(=C\c3cccs3)S2)CC1	-2.6	95.5	10.4	3.7	1.8	3.7	.
CC1CCc2c(sc3nc(C(C)(C)C)nc(N4CCN(C(=O)CCl)CC4)c23)C1 (stereo unspecified)	0.4	128.4	6.0	0.8	9.0	0.8	.
COP(=O)(CC(=O)O)C(CC(C)C)NC(=O)OCc1ccccc1 (stereo unspecified)	3.8	.	.	.	.	.	.
CC1(C)CC(=O)c2sc(NC(=O)CN3CCCCC3)nc2C1	-0.9	113.5	-3.4	0.7	-0.5	5.2*	2.7
COc1cc(/C=N\NC(=O)c2c(C)nc3cc(C)ccn23)ccc1O	-4.0	106.7	2.2	-10.7	-1.1	7.1*	6.4*
CC1(C(=O)Nc2cccc(C(F)(F)F)c2)Cc2c(-c3ccc4c(c3)OCO4)ccnc2O1 (stereo unspecified)	2.9	.	5.8	-1.4	.	-0.3	.
CCCCCOC(=O)C(C)c1c(C)[nH]c(=S)[nH]c1=O (stereo unspecified)	0.0	115.4	3.8	-0.7	-0.4	12.5*	8.8*
O=C(NNc1c2ccccc2nc2ccccc12)c1ccccc1Cl	11.7	101.8	5.3	-1.7	21.0	0.1	.
